{"source": "paper PMC4336329", "about": "(PLoS ONE, 2015)", "note": "Hit rate of the full screen: of about 310,000 compounds, about 14,000 (4.5%) showed an effect of 50% or more. Effects have a minus sign here. Only a selection was taken, and strong results are over-represented in it overall.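 Further: peak tail current of the secondary pulse compared with the same well before compound.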"}
{"target": "human ether-à-go-go-related gene (hERG) potassium channel (human, UniProt Q12809)", "sequence (Q12809 whole entry, looked up)": "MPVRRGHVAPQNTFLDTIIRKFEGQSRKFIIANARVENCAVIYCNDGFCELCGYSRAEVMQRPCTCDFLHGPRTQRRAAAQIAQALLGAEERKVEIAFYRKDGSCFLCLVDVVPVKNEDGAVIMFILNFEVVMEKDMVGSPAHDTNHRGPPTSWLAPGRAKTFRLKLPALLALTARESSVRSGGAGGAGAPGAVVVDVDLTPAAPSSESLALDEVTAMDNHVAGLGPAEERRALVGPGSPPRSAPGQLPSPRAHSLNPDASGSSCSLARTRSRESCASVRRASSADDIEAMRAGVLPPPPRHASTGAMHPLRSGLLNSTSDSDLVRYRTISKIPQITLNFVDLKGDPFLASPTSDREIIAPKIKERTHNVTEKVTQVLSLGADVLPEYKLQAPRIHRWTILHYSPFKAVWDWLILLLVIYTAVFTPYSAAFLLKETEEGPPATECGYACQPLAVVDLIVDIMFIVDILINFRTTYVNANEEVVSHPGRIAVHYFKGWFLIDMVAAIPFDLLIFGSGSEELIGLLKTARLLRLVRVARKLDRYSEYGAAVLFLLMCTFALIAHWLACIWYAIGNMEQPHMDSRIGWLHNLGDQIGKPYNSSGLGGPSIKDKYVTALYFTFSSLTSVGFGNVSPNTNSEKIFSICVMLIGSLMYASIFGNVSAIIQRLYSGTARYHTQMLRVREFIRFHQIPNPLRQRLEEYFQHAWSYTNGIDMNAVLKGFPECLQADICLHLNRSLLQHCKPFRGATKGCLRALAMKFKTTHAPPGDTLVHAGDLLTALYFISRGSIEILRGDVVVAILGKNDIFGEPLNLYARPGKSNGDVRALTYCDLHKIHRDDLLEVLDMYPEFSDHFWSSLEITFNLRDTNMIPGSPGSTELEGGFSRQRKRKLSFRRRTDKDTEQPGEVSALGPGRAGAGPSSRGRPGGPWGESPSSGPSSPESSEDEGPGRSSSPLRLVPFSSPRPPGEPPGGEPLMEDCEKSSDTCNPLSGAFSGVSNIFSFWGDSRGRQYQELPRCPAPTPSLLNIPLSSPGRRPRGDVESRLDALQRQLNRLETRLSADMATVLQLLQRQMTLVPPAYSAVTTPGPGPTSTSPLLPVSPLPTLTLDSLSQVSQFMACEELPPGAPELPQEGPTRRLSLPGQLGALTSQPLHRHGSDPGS", "experiment": "primary screen, population patch clamp on CHO cells stably expressing hERG; higher = less effect of the substance", "units": {"hERG current change (%, negative = inhibition) at 10uM": "%"}}
{"compound": "COc1ccc(C(C(=O)NC2CCCC2)N(C(=O)c2snc(C(N)=O)c2N)C2CCCC2)cc1OC", "note": "(stereo not drawn)", "hERG current change (%, negative = inhibition) at 10uM": 5.77}
{"compound": "CC(=O)Nc1ccc(NC(=S)NC(=O)/C=C/c2ccc(Cl)cc2)cc1", "hERG current change (%, negative = inhibition) at 10uM": 17.7}
{"compound": "Cc1cccc(NC(=O)COC(=O)Cc2cccc(C(F)(F)F)c2)c1C", "hERG current change (%, negative = inhibition) at 10uM": 22.8}
{"compound": "CCc1c(C#N)sc(C(N)=O)c1CC", "hERG current change (%, negative = inhibition) at 10uM": 13.3}
{"compound": "Cc1ccccc1NN1C(=O)C=CC1=O", "hERG current change (%, negative = inhibition) at 10uM": -8.26}
{"compound": "CCOc1ccc2ncc(S(=O)(=O)c3ccccc3)c(N3CCN(c4ccc(OC)cc4)CC3)c2c1", "hERG current change (%, negative = inhibition) at 10uM": -10.9}
{"compound": "CCOc1ccc(NC(=O)CSc2nc(=O)n(Cc3cccnc3)c3c2CCC3)cc1", "hERG current change (%, negative = inhibition) at 10uM": -8.74}
{"compound": "CN1CCN(CCCNC(=O)c2cc3c(-c4ccc(Cl)cc4)nn(C)c3s2)CC1", "hERG current change (%, negative = inhibition) at 10uM": -40.1}
{"compound": "COc1cc2[nH]c(=O)n(CCCC(=O)N3CC=C(c4ccccc4)CC3)c(=O)c2cc1OC", "hERG current change (%, negative = inhibition) at 10uM": -12.9}
{"compound": "CC(=O)N(CCC(c1ccccc1)c1ccco1)Cc1cccs1", "note": "(stereo not drawn)", "hERG current change (%, negative = inhibition) at 10uM": -52.9}
{"compound": "CC(C)(C)NC(=O)[C@@H]1C[C@@H]2CCCC[C@@H]2CN1C[C@@H](O)[C@H](Cc1ccccc1)NC(=O)[C@H](CC(N)=O)NC(=O)c1ccc2ccccc2n1.CS(=O)(=O)O", "hERG current change (%, negative = inhibition) at 10uM": -72.1}
{"compound": "CCc1ccc(OC)c(S(=O)(=O)Nc2ccccc2C)c1", "hERG current change (%, negative = inhibition) at 10uM": 3.86}
{"compound": "CCS(=O)(=O)N1N=C(c2ccc(NS(C)(=O)=O)cc2)CC1c1ccccc1", "note": "(stereo not drawn)", "hERG current change (%, negative = inhibition) at 10uM": -62.1}
{"compound": "Cc1ccc(C)c(S(=O)(=O)N2CCCOC2CNC(=O)C(=O)NCc2ccco2)c1", "note": "(stereo not drawn)", "hERG current change (%, negative = inhibition) at 10uM": 11.6}
{"compound": "O=C(COc1ccccc1)N1CCCCCCC1", "hERG current change (%, negative = inhibition) at 10uM": 3.25}
{"compound": "Cc1ccc(S(=O)(=O)NCCC(=O)OCC(=O)NC(=O)c2cccn2C)cc1", "hERG current change (%, negative = inhibition) at 10uM": -12.5}
{"compound": "O=C(CS)Nc1ccc2ccccc2c1", "hERG current change (%, negative = inhibition) at 10uM": 20.8}
{"compound": "C=CCOc1ccc(/C=C/C(=O)OCC(=O)NCCc2ccccc2)cc1", "hERG current change (%, negative = inhibition) at 10uM": 8.61}
{"compound": "O=C(CCC(=O)Nc1ccc(F)cc1)N/N=C/c1ccc(F)cc1", "hERG current change (%, negative = inhibition) at 10uM": 13.1}
{"compound": "CCCCOC(=O)c1ccc(NC(C)=O)cc1", "hERG current change (%, negative = inhibition) at 10uM": -11.2}
{"compound": "O=C(/C=C/c1ccco1)N1CCN(c2ccccc2)CC1", "hERG current change (%, negative = inhibition) at 10uM": -1.71}
{"compound": "Cc1ccc(S(=O)(=O)NCc2ccc(C(=O)N3CCN(c4ccccn4)CC3)cc2)cc1", "hERG current change (%, negative = inhibition) at 10uM": -33.6}
{"compound": "Cl.NS(=O)(=O)c1ccc(CCNCc2ccccc2OCc2ccc(Cl)cc2)cc1", "hERG current change (%, negative = inhibition) at 10uM": -73.1}
{"compound": "CCCOc1ccc(NC(=O)C2CC(=O)N3CCCN=C3S2)cc1", "note": "(stereo not drawn)", "hERG current change (%, negative = inhibition) at 10uM": -11}
{"compound": "N#CCCn1cc(C(=O)O)c(-c2cc3ccccc3o2)n1", "hERG current change (%, negative = inhibition) at 10uM": 24.6}
{"compound": "Cc1c(C#N)c(NC(=O)CCl)n(Cc2cccs2)c1C", "hERG current change (%, negative = inhibition) at 10uM": -11.4}
{"compound": "COc1cc(C(=O)N/N=C/c2ccc(OC(=O)c3ccccc3Cl)c(OC)c2)ccc1O", "hERG current change (%, negative = inhibition) at 10uM": 13.4}
{"compound": "O=C(CN1C(=O)NC2(CCCCC2)C1=O)N1CCN(S(=O)(=O)c2ccccc2)CC1", "hERG current change (%, negative = inhibition) at 10uM": 13.8}
{"compound": "O=[N+]([O-])c1ccc(N2CCN(CC3CCCCC3)CC2)cc1", "hERG current change (%, negative = inhibition) at 10uM": -63}
{"compound": "CN(C(=O)c1cc2c(s1)-c1ccccc1S(=O)(=O)C2)c1ccccc1F", "hERG current change (%, negative = inhibition) at 10uM": -3.69}
{"compound": "O=C(NNC(=O)c1ccc(Br)s1)NC1CCCCC1", "hERG current change (%, negative = inhibition) at 10uM": 28.1}
{"compound": "CCn1ncc(-c2csc(N)n2)c1C", "hERG current change (%, negative = inhibition) at 10uM": 0.511}
{"compound": "Cn1cccc1C(=O)NC(=O)COC(=O)CCNS(=O)(=O)c1cccc(C(F)(F)F)c1", "hERG current change (%, negative = inhibition) at 10uM": -52.4}
{"compound": "CCCCc1ccc(NC(=O)CSc2nc(=O)n(CCCN3CCOCC3)c3c2CCC3)cc1", "hERG current change (%, negative = inhibition) at 10uM": -64.5}
{"compound": "COC(=O)c1cscc1NC(C)=O", "hERG current change (%, negative = inhibition) at 10uM": 20.7}
{"compound": "O=C(NCC(=O)N1CCN(c2ccccc2O)CC1)c1cccs1", "hERG current change (%, negative = inhibition) at 10uM": 3.84}
{"compound": "CCc1cc(C(=O)OC)c(NC(=O)C2CC(=O)NN2Cc2ccccc2)s1", "note": "(stereo not drawn)", "hERG current change (%, negative = inhibition) at 10uM": -29.7}
{"compound": "C/C(=N\\OCc1ccc(C#N)cc1)c1ccccc1", "hERG current change (%, negative = inhibition) at 10uM": 12.1}
{"compound": "O=C(c1cccc(S(=O)(=O)Nc2ccc(F)cc2)c1)N1CCCC1", "hERG current change (%, negative = inhibition) at 10uM": -3.1}
{"compound": "Clc1ncccc1-c1nnn(-c2ccccc2)n1", "hERG current change (%, negative = inhibition) at 10uM": 15.1}
{"compound": "Cc1ccc2c(c1)C1CN(C)CCC1N2S(=O)(=O)c1ccccc1", "note": "(stereo not drawn)", "hERG current change (%, negative = inhibition) at 10uM": -32.4}
{"compound": "COC(=O)C1=C(N)Oc2cc(C)n(CCCn3ccnc3)c(=O)c2C1c1cccc(Cl)c1", "note": "(stereo not drawn)", "hERG current change (%, negative = inhibition) at 10uM": -69.7}
{"compound": "COc1ccc(-c2nnc(SCC(=O)c3cccs3)o2)cc1", "hERG current change (%, negative = inhibition) at 10uM": -8.4}
{"compound": "COc1cc(CNC(=O)c2ccc3c(c2)S(=O)(=O)c2ccccc2C3=O)cc(OC)c1", "hERG current change (%, negative = inhibition) at 10uM": -0.0926}
{"compound": "O=C(O)C(=O)O.c1ccc(COc2ccc(OCCCCN3CCCCC3)cc2)cc1", "hERG current change (%, negative = inhibition) at 10uM": -70.5}
{"compound": "Cc1cn(-c2ccc(Br)cc2)[nH]c1=O", "hERG current change (%, negative = inhibition) at 10uM": 8.3}
{"compound": "O=C(OCC(=O)N1CCN(C(=O)c2ccco2)CC1)c1ccccc1OCc1ccc(Cl)cc1", "hERG current change (%, negative = inhibition) at 10uM": -35.3}
{"compound": "C=C(C)c1cccc(C(C)(C)NC(=O)N2CCN(c3ccccc3OC)CC2)c1", "hERG current change (%, negative = inhibition) at 10uM": 4.28}
{"compound": "CCc1ccc2[nH]c(=O)c(CN(CCN(CC)CC)C(=S)NCc3ccco3)cc2c1", "hERG current change (%, negative = inhibition) at 10uM": -67.9}
{"compound": "COc1ccc(NC2(c3ccccc3)OC(=O)c3ccccc32)cc1", "note": "(stereo not drawn)", "hERG current change (%, negative = inhibition) at 10uM": 1.2}
{"compound": "C=CCOc1ccccc1CNc1cccc(F)c1", "hERG current change (%, negative = inhibition) at 10uM": 14.2}
{"compound": "CC(C)[C@H](NC(=O)c1cc2cc(Cl)ccc2n1C)C(=O)N[C@@H](C(=O)O)c1ccccc1", "hERG current change (%, negative = inhibition) at 10uM": 15.9}
{"compound": "CC(C)CCn1c(NCCN(C)C)nc2c1c(=O)[nH]c(=O)n2C", "hERG current change (%, negative = inhibition) at 10uM": -23.2}
{"compound": "COc1ccccc1/C=C1\\SC(=S)N(CCC(=O)NCCc2ccc(O)cc2)C1=O", "hERG current change (%, negative = inhibition) at 10uM": 15.1}
{"compound": "O=C(c1ccc2c(c1)OCO2)C1CCCN(Cc2ccc3nsnc3c2)C1", "note": "(stereo not drawn)", "hERG current change (%, negative = inhibition) at 10uM": -71.4}
{"compound": "CCC1CCCCN1C(=S)Nc1cccc(S(=O)(=O)N(C)C)c1", "note": "(stereo not drawn)", "hERG current change (%, negative = inhibition) at 10uM": -6.73}
{"compound": "CC1CCC(C(C)C)C(OC(=O)Cn2c(COc3ccccc3)[n+](C)c3ccccc32)C1.[Cl-]", "note": "(stereo not drawn)", "hERG current change (%, negative = inhibition) at 10uM": -80.4}
{"compound": "Cc1ccc(SCC(=O)Nc2ccc(N3CCN(C)CC3)c(F)c2)cc1", "hERG current change (%, negative = inhibition) at 10uM": -64.4}
{"compound": "CN(C(=S)NC(=O)C1(C)CC1(Cl)Cl)c1ccccc1", "note": "(stereo not drawn)", "hERG current change (%, negative = inhibition) at 10uM": 16.7}
{"compound": "COc1ccc(N2CCN(S(=O)(=O)/C=C/c3ccccc3)CC2)cc1", "hERG current change (%, negative = inhibition) at 10uM": 1.54}
